Assay outcomes (PubChem)
MITF inh: human MITF inhibition, primary screen. AlphaScreen MITF homodimerization, bead proximity signal. inhibition, % at 2.6 µM. 0.91% of 650,000 active; in the data active = inhibition above about 50%
GPR151 ag: human GPR151 activation; activation, % at 11.2 µM; PathHunter beta-arrestin GPR151 cells, luminescence; Q8TDV0; 1% of 650,000 active; AID 1508602; in the data active = activation above about 4.9%
Target sequence (Q8TDV0 whole entry, looked up): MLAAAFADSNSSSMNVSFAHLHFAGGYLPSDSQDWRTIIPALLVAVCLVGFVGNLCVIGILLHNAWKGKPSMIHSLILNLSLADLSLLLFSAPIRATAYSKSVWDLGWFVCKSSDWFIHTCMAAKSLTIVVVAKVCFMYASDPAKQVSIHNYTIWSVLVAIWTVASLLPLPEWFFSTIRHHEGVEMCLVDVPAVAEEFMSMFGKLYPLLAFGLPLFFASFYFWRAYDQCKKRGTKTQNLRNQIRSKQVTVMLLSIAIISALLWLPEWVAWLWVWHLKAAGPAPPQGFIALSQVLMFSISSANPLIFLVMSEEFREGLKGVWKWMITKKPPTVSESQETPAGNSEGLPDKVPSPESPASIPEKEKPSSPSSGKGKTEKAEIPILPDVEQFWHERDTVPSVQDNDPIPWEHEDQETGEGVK
TEAD-YAP block: TEAD-YAP interaction inhibition; HEK-TIYL cells, TEAD-Gal4/YAP UAS-luciferase luminescence; inhibition, % at 9.12 µM; 1.4% of 640,000 active; AID 1259422; in the data active = inhibition above about 32%
FBW7 act: activators of human E3 ligase FBW7; Q969H0; AlphaScreen FBW7–phospho-cyclin E peptide binding, activator screen; normalized activity (activation), % at 26.1 µM; 0.13% of 650,000 active; AID 1259310; in the data active = normalized activity above about 1.9%;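 also: purified mutant Fbw7 with reduced substrate affinity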
A number is an active result; i = inactive. In the library only some 3.5% were active in any assay of this set; here they are far more common.

SMILES	MITF inh	GPR151 ag	TEAD-YAP block	FBW7 act
O=C1OC(c2cccc(F)c2)=N/C1=C\c1ccccc1	i	i	36	i
CCN(CC)C(=O)c1ccc2nc(NC(=O)c3ccc(N)cc3)sc2c1	i	i	80	i
CN(C)c1ccc(/C=N/n2c(-c3ccco3)n[nH]c2=S)cc1	i	i	i	i
COc1ccc(-c2nc(C(N)=O)c3[nH]c(=O)n(-c4ccc(F)cc4)c3n2)cc1OC	i	i	i	i
O=S(=O)(NCc1ccccc1)c1cccc(S(=O)(=O)c2ccccc2)c1	i	i	i	i
N#Cc1nc2c(-c3nc4ccccc4n3Cc3ccccc3)c(N)n(CC3CCCO3)c2nc1C#N (stereo not drawn)	i	i	i	i
CCc1cnc2c(c1NCc1cccs1)c(=O)n(C)c(=O)n2C	i	i	i	i
CC1CC(=O)N(c2ccc(N3CCC(C(N)=O)(N4CCCCC4)CC3)c([N+](=O)[O-])c2)C1=O (stereo not drawn)	i	i	i	i
Cc1ccc(N=c2c([N+](=O)[O-])nn(-c3ccccc3)n2O)c(Cl)c1	i	i	i	i
CCOc1ccccc1C(=O)Nc1nnc(CCc2ccccc2)s1	i	i	34	i
COc1cc(Nc2nc(SCc3cc(=O)n4ccccc4n3)nc3ccccc23)cc(OC)c1	i	i	i	i
Cc1cc(-c2nc(Nc3ccc(-n4cnc(N5CCOCC5)n4)cc3)ncc2Cl)no1	i	i	39	i
O=C(/C=C/c1cccs1)NCC1CCN(C(=O)/C=C/c2cccs2)CC1	i	i	i	i
O=C1c2ccccc2C(=O)C1(Nc1ccc(OCc2ccccc2Cl)cc1)c1ccccc1	i	i	32	i
OC1(c2ccc(Br)cc2)CCN(Cc2ccc(F)cc2F)CC1	i	i	i	i
CC(=O)c1cccc(-c2cnn3c(NCc4ccco4)ccnc23)c1	i	i	i	i
CCNc1ccc(C(=O)NN)cc1[N+](=O)[O-]	i	i	35	i
CCOc1ccc(-n2cc(-c3ccccc3)c3c(N4CCN(Cc5ccccc5)CC4)ncnc32)cc1	i	i	i	i
COc1cc(Nc2cc(C)nc(NCc3ccc4c(c3)OCO4)n2)cc(OC)c1OC	i	i	43.1	i
CCOC(=O)c1sc(N(Cc2nc(-c3ccccc3)oc2C)C(C)=O)c(C#N)c1C	i	i	i	i
CC(C)C(=O)N1CCN(c2ccc(NC(=O)COc3ccccc3[N+](=O)[O-])cc2)CC1	i	i	50.4	i
COc1ccccc1CNC(=O)CSCc1nc(-c2sccc2C)oc1C	i	i	i	i
Cc1nc(NCCCO)c2c(-c3cccs3)csc2n1	i	i	32	i
COc1ccc(CNCCN2CCOCC2)cc1	i	i	i	i
CCOC(=O)C(Cc1ccccc1)NC(=O)c1ccccc1 (stereo not drawn)	i	i	i	i
SMILES	MITF inh	GPR151 ag	TEAD-YAP block	FBW7 act
CCOC(=O)c1c(CSc2ccccc2)n(C2CCCCC2)c2cc(Br)c(O)cc12	i	i	i	i
CC(C)Oc1ccc2ccccc2c1/C=C/[N+](=O)[O-]	i	i	35.6	i
CCOc1ccc(OCc2cccc(C(=O)OC)c2)cc1	i	i	85	i
C/C(CC(=O)Nc1ccc(C)cc1)=N\NC(=O)c1cccc(O)c1	i	i	35.1	i
COc1ccc(/C=N\NC(=O)c2n[nH]c3c2CCCC3)c(OC)c1OC	i	i	61	i
COc1cc(C(=O)N(Cc2nc(-c3cccc(C)c3)no2)C(C)C)cc(OC)c1OC	i	i	i	i
c1ccc(-c2cn3c(ccc4ccccc43)n2)cc1	i	i	85	i
CC(C)NC(=O)c1ccccc1NS(=O)(=O)Cc1ccccc1	i	i	i	i
O=C(O)Cn1c(O)c(C2=c3cc(Br)ccc3=NC2=O)sc1=O	i	i	i	i
COc1ccc(Br)cc1/C=N/N=C(N)N	i	i	42	i
COc1ccc(C(=O)Nc2ccc3c(c2)OCCO3)cc1	i	i	66.4	i
COc1ccccc1/C=N/NC(=O)c1[nH]c(C)c(C(=O)N/N=C/c2ccccc2OC)c1C	i	i	i	i
Cc1cc(-c2ccc(NC(=O)[C@H]3COc4ccccc4O3)cc2)ccn1	i	i	75.0	i
COc1cccc(NC(=O)N2CCC(n3nnc4cc(F)ccc43)CC2)c1	i	i	i	i
O=C(CCNc1c(N2CCCC2)c(=O)c1=O)NC1CCCc2ccccc21 (stereo not drawn)	i	i	i	i
CCOC(=O)c1ccc(CN2C(=O)C(=O)c3cc(OC(F)(F)F)ccc32)o1	i	i	66	i
Cc1cnc(Nc2ccc(-n3ccnc3)cc2)nc1N	i	i	i	i
O=C(Nc1cccc(O)c1)c1cc(-c2ccc(Cl)cc2)on1	i	i	80.6	i
COc1cccc(NC(=O)c2ccc(NCc3ccccc3Cl)c([N+](=O)[O-])c2)c1	i	i	52	i
CN(Cc1cc(Br)c(O)c2ncccc12)C1CCCCC1	79	i	87	i
Cc1cccc(C)c1NC(=O)c1ccc([N+](=O)[O-])cc1	i	i	i	i
OCc1ccc(-c2cnc3ccc(NCc4ccc(F)cc4)nn23)cc1	i	i	i	i
Cc1ccc(-c2cccc3cnc(Nc4cccc(C(=O)NC5CC5)c4)nc23)cn1	i	i	33	i
CC(C)(C)OC(=O)N1CCCC(c2ccnc3cc(C(C)(C)C)nn23)C1 (stereo not drawn)	i	i	i	2.1
CCOC(=O)c1ccc2nc(C)cc(Nc3cccc(O)c3)c2c1	i	i	74.5	i
SMILES	MITF inh	GPR151 ag	TEAD-YAP block	FBW7 act
COc1ccc(C2(C(=O)NC(C)c3nc(-c4ccncc4)n[nH]3)CC2)cc1 (stereo not drawn)	i	i	64	i
COc1ccc(-c2cncc3ccc(C(=O)NCc4cnc(C)cn4)nc23)cc1	i	i	70	i
COc1ccc(NC(=O)CCN2C(=O)c3ccccc3S2(=O)=O)cc1	i	i	i	i
COc1cccc(C(=O)Nc2ccc(CC(=O)O)cc2)c1	i	i	60.0	i
CSc1ncccc1C(=O)NCC1Cc2cc(-c3ccccc3C(C)=O)ccc2O1 (stereo not drawn)	i	i	i	i
Cc1nn(C)c(C)c1-c1cccc(C(=O)Nc2ccc(N3CCOCC3)cc2)n1	i	i	45.1	i
C/C(=N\NC(=O)c1cccc(Cl)c1)c1ccc([N+](=O)[O-])cc1	i	i	i	i
COC(=O)CSc1nc(N)c(C#N)c(-c2ccco2)c1C#N	i	i	i	i
C=CCNc1ncnc2scc(-c3ccccc3)c12	i	i	38.5	i
Cc1ccnc(SCc2cc(=O)c(OC(=O)c3ccccc3Br)co2)n1	i	i	i	i
O=C(NCc1nc2ccccc2[nH]1)c1ccc2nc(-c3ccc(N4CCOCC4)nc3)sc2c1	i	i	i	6.9
Cc1ccccc1OCC(=O)N/N=C/c1ccc(O)cc1	i	i	i	i
COc1ccccc1-c1ccc(=O)n(CC(=O)Nc2ccc(C(=O)N3CCCC3)cc2)n1	i	i	i	4.1
CC(C)(Cc1ccc(O)cc1)NC(=O)SCc1ccccc1	i	i	i	i
CCC(C)c1ccccc1OCCCNCCOC (stereo not drawn)	i	i	i	i
CCc1ccc(N(CC(=O)N2CCC(C(N)=O)CC2)S(C)(=O)=O)cc1	i	i	i	i
C=CC(=O)Nc1ccc(Br)cc1	i	i	36	i
COc1ccc2c(=O)c(-c3ccccc3)coc2c1	i	i	i	i
Cc1ccc(Cc2cnc(NC(=O)/C=C/c3ccco3)s2)cc1	i	i	58.0	i
Cc1ccc2nc(Nc3ccc(C(=O)Nc4ccc(Cl)cc4)cc3)nc(-c3ccccc3)c2c1	i	i	i	i
O=C(Oc1cccc2ccccc12)N1CCN2C(=O)[C@@H]3CSCN3C(=O)[C@H]2C1	i	i	35	i
